Only some compounds are listed: those with a hit (about 5.7% of all), similar ones and a draw of the others.
DAX1 inh-1 = DAX1 (NR0B1) inhibitors, primary screen, cell-based, HEK293, Gal4-DAX1, luciferase luminescence; HEK293 Gal4-DAX1 luciferase reporter; Nuclear receptor subfamily 0 group B member 1 (Homo sapiens), P51843; actives 0.99% (n = 340,000); inhibition, % at 6.75 µM;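 active = inhibition above the mean over all tested compounds plus 3 SD, cut at about 4.2% in these data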;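 also: 0% = DAX1-transfected cells with DMSO and 100% = empty-vector control cells with DMSO; inhibition shows as a rise in luminescence from relieved DAX1 repression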
hgDAF12 agonist = H. glycines DAF-12 receptor agonists, primary screen, cell-based, luminescence, HEK293, GAL4 fusion, UAS-luciferase; AID 687014, 2013; actives 1.8% (n = 370,000); activation, % at 6.8 µM; HEK293 GAL4-hgDAF12 UAS-luciferase reporter, agonist luminescence; normalized to butyrate control;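 active = activation above a cutoff set at the mean of all screened compounds plus 3 SD, cut at about 10% in these data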;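 also: 0% = DMSO wells and 100% = sodium butyrate wells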
AHR act = AHR activators, primary screen, cell-based, luminescence, luciferase reporter, human. Aryl hydrocarbon receptor (Homo sapiens), P35869. AID 2796, 2010. AHR-responsive luciferase reporter cells. activation, % at 5 µM. actives 2.5% (n = 320,000); in the data active = activation above about 47%;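 also: 0% = vehicle wells and 100% = reference agonist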
hcDAF12 agonist = H. contortus DAF-12 nuclear receptor activators, primary screen, cell-based, luminescence, HEK293, lit1-tk-luc reporter; HEK293 hcDAF-12 lit1-tk-luc reporter; 0% DMSO, 100% Δ7-dafachronic acid; activation, % at 6.8 µM; actives 1.4% (n = 370,000); AID 652067, 2013;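 active = activation above the mean of all tested compounds plus 3 SD, cut at about 5.5% in these data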;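 also: 100% = response to 3 µM Δ7-dafachronic acid high control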
ssDAF12 agonist = S. stercoralis DAF-12 nuclear receptor activators, primary screen, cell-based, luminescence, HEK293, GRIP1 co-expression, lit1-tk-luc | HEK293 ssDAF-12/GRIP1 lit1-tk-luc reporter; % of 3 µM dafachronic acid response | actives 1% (n = 370,000) | activation, % at 6.8 µM;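 active = activation above the mean over all tested compounds plus 3 SD, cut at about 0.9% in these data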;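 also: 0% = DMSO-only wells and 100% = 3 µM delta7-dafachronic acid wells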
DAX1 inh-2 = DAX1 (NR0B1) inhibitors on StAR promoter, primary screen, cell-based, luminescence, SF-1 (NR5A1), full-length DAX-1; HEK293T StAR-luciferase reporter, SF-1/DAX-1 repression relief; inhibition, % at 6.8 µM; actives 1.1% (n = 370,000);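 active = inhibition above the mean over all tested compounds plus 3 SD, cut at about 3.6% in these data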;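 also: 0% = DAX-1 cells with DMSO and 100% = cells lacking DAX-1 with DMSO; higher inhibition means more luminescence from relief of DAX-1 repression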
* hit, by the source's call.

`COc1ccc(C(=O)Nc2ccc(C)cn2)c(OC)c1` gave DAX1 inh-1 -4, hgDAF12 agonist -7, AHR act 49*, hcDAF12 agonist -1, ssDAF12 agonist -2 and DAX1 inh-2 -1.
O=C(N/N=C/c1cccnc1)c1ccc2c(c1)OCO2 was read as DAX1 inh-1 0, hgDAF12 agonist 6, AHR act 15, hcDAF12 agonist 1, ssDAF12 agonist 0 and DAX1 inh-2 0.
Screening N/C(=N\OC(=O)c1ccc2c(c1)OCO2)c1ccncc1 returned DAX1 inh-1 5.1*, hgDAF12 agonist 7, AHR act 26, hcDAF12 agonist 3, ssDAF12 agonist -1 and DAX1 inh-2 1.
For COc1ccc(CCCNC(=O)C2CCC(=O)N(CCCN3CCCC3=O)C2)cc1 (configuration not stated) the results were DAX1 inh-1 2, hgDAF12 agonist 0, AHR act -2, hcDAF12 agonist -2, ssDAF12 agonist -1 and DAX1 inh-2 0.
Fc1c(F)c(F)c(/C=N/NC(=S)Nc2cccnc2)c(F)c1F was read as DAX1 inh-1 0, hgDAF12 agonist 3, AHR act 71*, hcDAF12 agonist -1, ssDAF12 agonist -2 and DAX1 inh-2 0.
For Cc1cc(C)nc(NC(=O)c2cnc3sccn3c2=O)n1 the results were DAX1 inh-1 0, hgDAF12 agonist 1, AHR act 70*, hcDAF12 agonist 5, ssDAF12 agonist 0 and DAX1 inh-2 0.
Cc1csc(NS(=O)(=O)c2cccc([N+](=O)[O-])c2)n1 was read as DAX1 inh-1 6.1*, hgDAF12 agonist -2, AHR act 0, hcDAF12 agonist 0, ssDAF12 agonist -1 and DAX1 inh-2 1.
`CCOc1ccccc1C=NN=Cc1ccccc1O` gave DAX1 inh-1 6.8*, hgDAF12 agonist -1, hcDAF12 agonist 0, ssDAF12 agonist 1.1* and DAX1 inh-2 0.
`Cc1ccccc1Nc1nc(N)nc(COC(=O)c2cccn2C)n1` gave DAX1 inh-1 5.5*, hgDAF12 agonist 8, AHR act 8, hcDAF12 agonist 2, ssDAF12 agonist 0 and DAX1 inh-2 3.
For O=C(CN1C(=O)C2C3C=CC(C3)C2C1=O)Nc1cccc2c1CCCC2 (configuration not stated) the results were DAX1 inh-1 2, hgDAF12 agonist 1, AHR act 7, hcDAF12 agonist -2, ssDAF12 agonist -1 and DAX1 inh-2 1.
For CN1CCN(C(=O)c2cc(Br)cn2C)CC1 the results were DAX1 inh-1 0, hgDAF12 agonist 2, AHR act 1, hcDAF12 agonist 1, ssDAF12 agonist -1 and DAX1 inh-2 0.
For CC1=C(C(=O)OCc2ccccc2)C(/C=C/c2ccccc2)N2C(=O)CCSC2=N1 (configuration not stated) the results were DAX1 inh-1 -1, hgDAF12 agonist 2, AHR act 4, hcDAF12 agonist 1, ssDAF12 agonist 0 and DAX1 inh-2 0.
CC(=O)c1cccc(NC(=O)c2ccccc2-c2ccccc2C(=O)O)c1 was read as DAX1 inh-1 -1, hgDAF12 agonist 0, AHR act -1, hcDAF12 agonist -1, ssDAF12 agonist -1 and DAX1 inh-2 -1.
`CCC(C)(C(=O)NC1CCCCC1)N(C)C(=O)c1ccccn1` (configuration not stated) gave DAX1 inh-1 0, hgDAF12 agonist 2, AHR act -2, hcDAF12 agonist 6.1*, ssDAF12 agonist -1 and DAX1 inh-2 0.
Screening Cc1ccc(NCCC(=O)c2cccs2)cc1 returned DAX1 inh-1 2, hgDAF12 agonist 12*, AHR act 4, hcDAF12 agonist 5, ssDAF12 agonist 1.4* and DAX1 inh-2 4.2*.
For c1ccc2c(c1)nc(-c1ccncc1)n2CCNc1nc(CN2CCCCC2)cs1 the results were DAX1 inh-1 1, hgDAF12 agonist 0, AHR act 6, hcDAF12 agonist 1, ssDAF12 agonist -1 and DAX1 inh-2 0.
For COc1ccc(CN2C(=O)c3ccccc3C2c2nnnn2Cc2ccccc2)cc1 (configuration not stated) the results were hgDAF12 agonist -2, hcDAF12 agonist 0, ssDAF12 agonist -2 and DAX1 inh-2 0.
For Cc1ccc2oc(-c3ccc(C)c(NC(=O)Cc4cccs4)c3)nc2c1 the results were DAX1 inh-1 1, hgDAF12 agonist 1, AHR act 0, hcDAF12 agonist 0, ssDAF12 agonist 0 and DAX1 inh-2 0.
For CSCC[C@H](NC(=O)c1ccco1)c1nnc2ccccn12 the results were DAX1 inh-1 0, hgDAF12 agonist 0, AHR act 1, hcDAF12 agonist -1, ssDAF12 agonist -1 and DAX1 inh-2 2.
Cn1c(O)c(N=Nc2ccccc2)c2ccccc21 was read as DAX1 inh-1 0, hgDAF12 agonist 0, AHR act 55*, hcDAF12 agonist 4, ssDAF12 agonist 1.2* and DAX1 inh-2 0.
For CCOc1ccc2nc(NC(=O)CCn3cccc3)sc2c1 the results were DAX1 inh-1 0, hgDAF12 agonist 5, AHR act 59*, hcDAF12 agonist 1, ssDAF12 agonist -1 and DAX1 inh-2 0.
O=C(/C=C/c1ccco1)N1CCN(S(=O)(=O)c2cccs2)CC1 was read as DAX1 inh-1 6.6*, hgDAF12 agonist 0, AHR act 2, hcDAF12 agonist -2, ssDAF12 agonist -1 and DAX1 inh-2 -1.
`c1ccc(OCCNc2ccn3nc(-c4ccccc4)cc3n2)cc1` gave hgDAF12 agonist 10, hcDAF12 agonist 1, ssDAF12 agonist -1 and DAX1 inh-2 -1.
Clc1ccc(C2=NCCn3nc4ccccc4c32)cc1 was read as DAX1 inh-1 2, hgDAF12 agonist 2, AHR act 79*, hcDAF12 agonist 2, ssDAF12 agonist 0 and DAX1 inh-2 0.
For C/C(=N\Nc1nc2ccccc2nc1C)c1ccccc1O the results were DAX1 inh-1 1, hgDAF12 agonist -1, AHR act 29, hcDAF12 agonist -1, ssDAF12 agonist -1 and DAX1 inh-2 0.

Source: PubChem BioAssay
